Legend:
Settings in all cases: concentration: 1 μM, replicates: in singlicate; n = 1
SGK3 = tested on: SGK3
SGK = tested on: SGK
SIK2 = tested on: SIK2
SIK = tested on: SIK
SLK = tested on: SLK
SNARK = tested on: T1, SNARK
T1 construct: gene NUAK2

SNRK = tested on: SNRK
SRC = tested on: SRC
SRMS = tested on: SRMS
SRPK1 = tested on: SRPK1
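Further: KINOMEscan kinase panel screen.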

| SMILES | %Inh (SGK3) [%] | %Inh (SGK) [%] | %Inh (SIK2) [%] | %Inh (SIK) [%] | %Inh (SLK) [%] | %Inh (SNARK) [%] | %Inh (SNRK) [%] | %Inh (SRC) [%] | %Inh (SRMS) [%] | %Inh (SRPK1) [%] |
| --- | --- | --- | --- | --- | --- | --- | --- | --- | --- | --- |
| Cc1ccc(NC(=O)Nc2ccc(Cl)cc2)cc1-c1ccc(C(=O)Nc2ccncc2)cc1 [GSK1398472] | 13 | 0 | 11 | 20 | 12 | 0 | 0 | 8 | 0 | 0 |
| Cc1ccccc1Cn1ccn2c(=O)cc(N3CCOCC3)nc12 [GSK2269905] | 2 | 0 | 0 | 0 | 20 | 0 | 0 | 0 | 0 | 24 |
| COc1cccc(C2=C(Nc3cc(Cl)c(O)c(Cl)c3)C(=O)NC2=O)c1 [SB-390767] | 0 | 0 | 0 | 0 | 13 | 0 | 0 | 0 | 0 | 11 |
| CNc1nc(-c2ccc3c(N)n[nH]c3c2)cc(N2C[C@@H](C(=O)NC3CCCCC3)OC[C@H]2C)n1 [GSK2375584] | 20 | 0 | 0 | 0 | 24 | 30 | 2 | 0 | 0 | 4 |
| CCn1c(-c2ccccc2)nc2cnccc21 [SB-733416] | 0 | 9 | 5 | 3 | 28 | 0 | 0 | 0 | 0 | 11 |
| Nc1nccc(-c2c(-c3ccc(F)cc3)ncn2C2CCN(Cc3ccccc3)CC2)n1 [SB-219980] | 28 | 2 | 24 | 6 | 0 | 38 | 0 | 0 | 11 | 0 |
| O=C(Nc1n[nH]c2nc(-c3cccs3)c(Br)cc12)C1CC1 [SB-735297] | 15 | 26 | 0 | 0 | 7 | 10 | 0 | 0 | 5 | 22 |
| O=C(Nc1n[nH]c2nc(-c3cccs3)c(Br)cc12)C1CCCC1 [SB-743341] | 40 | 0 | 0 | 17 | 38 | 34 | 19 | 7 | 0 | 0 |
| CC(=O)c1cccc(NC(=O)NC2CCN(c3ccnc(Nc4ccc(F)cc4)n3)C2)c1 (centres unmarked) [GSK1379710] | 5 | 18 | 9 | 0 | 2 | 19 | 7 | 0 | 8 | 21 |
| COc1ccc(CSc2nnc(-c3ccc4c(c3)CCO4)o2)cc1 | 0 | 0 | 0 | 0 | 0 | 0 | 0 | 0 | 0 | 0 |
| Cc1ccc(NC(=O)Nc2ccccc2)cc1-c1ccc(C(=O)Nc2ccncc2)cc1 [GSK1398471] | 10 | 0 | 0 | 6 | 13 | 4 | 0 | 20 | 0 | 33 |
| CC[C@@H]1CO[C@H](C(=O)Nc2ccccc2)CN1c1cc(-c2ccc3c(N)n[nH]c3c2)nc(NC)n1 [GSK2376236] | 9 | 19 | 0 | 0 | 16 | 26 | 5 | 0 | 0 | 32 |
| Fc1ccc(-c2nc[nH]c2-c2ccncc2)cc1 [SB-217360] | 7 | 0 | 0 | 0 | 32 | 0 | 0 | 0 | 34 | 0 |
| Cc1ccc(NC(=O)Nc2ccc(Cl)c(C(F)(F)F)c2)cc1-c1ccc(C(=O)Nc2ccncc2)cc1 [GSK1398470] | 4 | 0 | 26 | 41 | 21 | 4 | 56 | 21 | 0 | 30 |
| CS(=O)(=O)CCNCc1nc(-c2ccc3ncnc(Nc4ccc5c(cnn5Cc5ccccc5)c4)c3c2)cs1.Cl.Cl [GW569716] | 0 | 3 | 0 | 0 | 0 | 0 | 0 | 0 | 0 | 14 |
| COc1ccc(Nc2nccc(NCCNC(=O)Nc3cc(C)ccc3C)n2)cc1 [GSK1379899] | 0 | 0 | 0 | 0 | 27 | 0 | 0 | 0 | 0 | 34 |
| Cc1ccccc1-c1cc(-c2c[nH]nc2-c2ccccn2)ccn1 [GW680061] | 0 | 0 | 0 | 0 | 0 | 1 | 0 | 0 | 0 | 0 |
